Source: PubChem BioAssay (Tox21)
Where “and” joins values, the source holds several entries; their conditions need not be identical. Equal entries are not always repeated. Inconclusive results are not listed. Some compounds were tested as several samples or in several runs, with calls that do not always agree. Calls of active or inactive are those of the source. Unless noted, calls follow the shape of the dose curve; as a rule, active = well fitted curve in the direction sought with a large enough effect in the repeat runs; inconclusive = weak or mixed curves; inactive = no such curve, though single readings can be large; an effect the other way counts as inactive or inconclusive.

Columns and labels:
[1] = qHTS assay to identify small molecule antagonists of the estrogen related receptor (ERR) signaling pathway from Tox21 library - cell viability counter screen (AID 1224834); also: nearly all actives have a fitted effect of over 30% in size; also: potency is read from the fitted curve at half-maximal effect
Method in brief: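 Multiplexed viability counter screen in ERR cells: 17.5 h compound exposure at 37 C, CellTiter-Fluor added, 30 min at 37 C/5% CO2, fluorescence read.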

[2] = molecular target: Luciferin 4-monooxygenase (Photinus pyralis) (UniProt P08659); test: qHTS assay to identify small molecule inhibitors of firefly luciferase (AID 1224835); also: nearly all actives have a fitted effect of over 25% in size; also: potency is read from the fitted curve at half-maximal effect
Method in brief: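 Quantitative HTS format; KM concentrations of both substrates. Purified P. pyralis FLuc activity quantified from luminescence images.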

[3] = molecular target: Nuclear receptor subfamily 1 group I member 3 (Homo sapiens) (UniProt Q14994); test: qHTS assay to identify small molecule agonists of the constitutive androstane receptor (CAR) signaling pathway (AID 1224839); also: nearly all actives have a fitted effect of over 15% in size; also: potency is read from the fitted curve at half-maximal effect;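 as to activation: HepG2 cells stably carrying human CAR and a CYP2B6 luciferase reporter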
Method in brief: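 Cells were plated and incubated 4 hrs, then dosed with compounds at 15 concentrations. PK11195 was added to 0.75 uM final. After 24 hrs at 37 C, luciferase luminescence was measured.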

[4] = qHTS assay to identify small molecule antagonists of the estrogen related receptor signaling pathway with the pleiotropic PPARgamma coactivator (PGC) from Tox21 10K library - cell viability counter screen (AID 1224840; active = well fitted cell-killing curve with a large enough effect in the repeat runs, not every such curve was filed as active; also: nearly all actives have a fitted effect of over 40% in size; also: potency is read from the fitted curve at half-maximal effect)
Method in brief: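 Fluorescence read-out of CellTiter-Fluor viability reagent, added after cells had been exposed to compound in DMSO for 17.5 h at 37 C; 30 min development at 37 C/5% CO2. Cells: PGC/ERR line, 2,000/well.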

[5] = qHTS assay to identify small molecule agonists of H2AX (AID 1224845; active = well fitted activation curve with a large enough effect in the signal ratio in the repeat runs, not every such curve was filed as active; the % refers to the signal ratio; also: potency is read from the fitted curve at half-maximal effect)
Method in brief: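 Wild-type CHO-K1 cells plated overnight, then exposed 3 hr at 37C to compounds at 15 concentrations (0.76% DMSO). Lysed, then HTRF anti-pH2AX(S139)-cryptate/anti-H2AX-d2 detection after 24 hr at room temperature; emissions 665 and 620 nm.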

[6] = qHTS assay to identify small molecule agonists of the hypoxia (HIF-1) signaling pathway (AID 1224846; active = well fitted activation curve with a large enough effect in the signal ratio in the repeat runs, not every such curve was filed as active; the % refers to the signal ratio)
Method in brief: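 Beta-lactamase FRET read-out (CCF4-AM substrate) from ME-180 cells carrying an HRE-driven bla reporter, after 17 hrs compound exposure at 37C/5% CO2. Cells were seeded at 2,000 per well in 0.5% dialyzed FBS medium and preincubated 5 hrs.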

[7] = qHTS assay to identify small molecule agonists of H2AX - cell viability counter screen (AID 1224847; calls by dose curve; also: top concentration of the series differs between compounds; nearly all actives have a fitted effect of over 30% in size)
Method in brief: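 Cytotoxicity counter screen in wild-type CHO-K1 cells: a 3 hr compound treatment at 37C across 15 concentrations, followed by CellTiter-Glo luminescence to gauge viable cells.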

[8] = qHTS RealTime-Glo MT Cell Viability Assay in HepG2 cells - 24 hour (AID 1224867); also: nearly all actives have a fitted effect of over 50% in size; also: potency is read from the fitted curve at half-maximal effect
Method in brief: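 Real-time, nonlytic viability: 600 HepG2 cells/well mixed with NanoLuc enzyme plus prosubstrate; 5 h settle, compound (DMSO) added by pintool; luminescence monitored over 40 h at 37 C.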

[9] = A CellTox Green Cytotoxicity Assay to monitor cytotoxicity in HEK293 cells - 0 hour (AID 1224869); also: nearly all actives have a fitted effect of over 50% in size
Method in brief: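 Read-out: fluorescence of a cell-impermeant cyanine dye staining DNA of dead cells, proportional to cytotoxicity. HEK293, 600 cells/well with reagent, compound (23 nL DMSO) added after 5 h; reads at 0, 8, 16, 24, 32, 40 h.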

[10] = qHTS RealTime-Glo MT Cell Viability Assay in HepG2 cells - 40 hour (AID 1224870); also: nearly all actives have a fitted effect of over 50% in size; also: potency is read from the fitted curve at half-maximal effect
Method in brief: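 HepG2 cells mixed with RealTime-Glo MT reagents (NanoLuc plus cell-permeant prosubstrate) were seeded at 600 cells/well, incubated 5 h at 37 C/5% CO2, then pinned with compounds in DMSO; nonlytic luminescence tracked viability during 40 h treatment.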

[11] = qHTS assay to identify small molecule antagonists of the constitutive androstane receptor (CAR) signaling pathway - cell viability counter screen (AID 1224837); also: nearly all actives have a fitted effect of over 45% in size
Method in brief: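 Read-out: CellTiter-Fluor fluorescence after 23 hr at 37 C/5% CO2. Cells: HepG2 double-stable for hCAR and CYP2B6-2.2kb. Compounds tested at 15 concentrations in the presence of CITCO, final concentration 50 nM.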

[12] = molecular target: Nuclear receptor subfamily 1 group I member 3 (Homo sapiens) (UniProt Q14994); test: qHTS assay to identify small molecule antagonists of the constitutive androstane receptor (CAR) signaling pathway (AID 1224838);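 also: HepG2 cells stably expressing hCAR with CYP2B6 luciferase reporter stimulated by CITCO; nearly all actives have a fitted effect of over 40% in size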; also: potency is read from the fitted curve at half-maximal effect
Method in brief: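 Read-out: ONE-Glo luciferase luminescence after 30 min at room temperature. HepG2-CYP2B6-hCAR double-stable cells, compounds in 15-point titration plus 50 nM CITCO final, 24 h at 37 C/5% CO2.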

[13] = molecular target: Thyrotropin receptor (Homo sapiens) (UniProt P16473); test: qHTS assay to identify small molecule agonists of the thyroid stimulating hormone receptor (TSHR) signaling pathway (AID 1224843; calls by dose curve; also: nearly all actives have a fitted effect of over 45% in size; also: potency is read from the fitted curve at half-maximal effect)
Method in brief: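 Using 15 concentrations per compound in triplicate, cAMP production was monitored in TSHR-HEK293 cells after 30 min compound incubation at RT; HTRF reagents followed, with fluorescence intensity recorded after 1 h.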

[14] = qHTS assay to identify small molecule agonists of the hypoxia (HIF-1) signaling pathway - cell viability counter screen (AID 1224844; calls by dose curve; also: nearly all actives have a fitted effect of over 50% in size; also: potency is read from the fitted curve at half-maximal effect)
Method in brief: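 CellTiter-Glo luminescence read-out, 30 min RT, taken in the same wells as the beta-lactamase HRE reporter assay; HRE-bla ME-180 cells, 0.5% dialyzed FBS, 17 hr compound treatment at 37C, 5% CO2.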

[15] = qHTS RealTime-Glo MT Cell Viability Assay in HEK293 cells - 32 hour (AID 1224868); also: nearly all actives have a fitted effect of over 50% in size; also: potency is read from the fitted curve at half-maximal effect
Method in brief: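 Cells + reagent dispensed (600 cells/well, HEK293) → 5 h at 37 C/5% CO2 → 23 nL compound in DMSO pinned → 40 h at 37 C → luminescence read at 0, 8, 16, 24, 32, 40 h.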

[16] = qHTS assay to identify small molecule antagonists of the estrogen related receptor signaling pathway with the pleiotropic PPARgamma coactivator (PGC) from Tox21 10K library (AID 1224841; call rule not given here; also: potency is read from the fitted curve at half-maximal effect)
Method in brief: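 Luminescence read-out (One-Glo luciferase reagent, 30 min at room temperature) from PGC/ERR cells exposed to DMSO-dissolved test compounds for 18 h at 37 C; cells, 2,000 per well, had been preincubated 6 h before compound transfer.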

[17] = qHTS assay to identify small molecule agonists of the estrogen related receptor signaling pathway with the pleiotropic PPARgamma coactivator (PGC) from Tox21 10K library (AID 1224842); also: nearly all actives have a fitted effect of over 15% in size; also: potency is read from the fitted curve at half-maximal effect
Method in brief: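 PGC/ERR reporter cells (NTP line) were seeded 2,000 per well, rested 6 h at 37 C/5% CO2, then pin-dosed with compounds in DMSO for 18 h at 37 C; luciferase read by One-Glo luminescence after 30 min at room temperature.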

[18] = qHTS assay to identify small molecule antagonists of the estrogen related receptor (ERR) signaling pathway from Tox21 library (AID 1224848); also: nearly all actives have a fitted effect of over 50% in size; also: potency is read from the fitted curve at half-maximal effect
Method in brief: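 Tox21 10K compounds in DMSO tested for ERR pathway antagonism in NTP's ERR cell line; 18 h, 37 C exposure; ONE-Glo luminescence.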

[19] = qHTS assay to identify small molecule agonists of the estrogen related receptor (ERR) signaling pathway from Tox21 library (AID 1224849; calls by dose curve; also: nearly all actives have a fitted effect of over 15% in size); settings: ERR reporter cell line, ONE-Glo luciferase, 18 h; at 92.4 µM (top of the series) unless noted
Method in brief: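 Luminescence readout (ONE-Glo, 30 min RT) after 18 h compound exposure at 37 C of NTP-supplied ERR reporter cells; cells were plated 6 h before compound addition by pin tool.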

[20] = qHTS assay to identify small molecule agonists of the constitutive androstane receptor (CAR) signaling pathway - cell viability counter screen (AID 1224836); also: nearly all actives have a fitted effect of over 45% in size; also: potency is read from the fitted curve at half-maximal effect
Method in brief: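 Cells were seeded and incubated 4 hrs. Compounds were added across 15 concentrations together with PK11195 at 0.75 uM final. Plates were incubated 23 hrs at 37 C. CellTiter-Fluor was added and fluorescence measured.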
% is scaled to controls: 0 for no effect and ±100 for the full control effect.

Sequence of Thyrotropin receptor (Homo sapiens) (P16473 whole entry, looked up): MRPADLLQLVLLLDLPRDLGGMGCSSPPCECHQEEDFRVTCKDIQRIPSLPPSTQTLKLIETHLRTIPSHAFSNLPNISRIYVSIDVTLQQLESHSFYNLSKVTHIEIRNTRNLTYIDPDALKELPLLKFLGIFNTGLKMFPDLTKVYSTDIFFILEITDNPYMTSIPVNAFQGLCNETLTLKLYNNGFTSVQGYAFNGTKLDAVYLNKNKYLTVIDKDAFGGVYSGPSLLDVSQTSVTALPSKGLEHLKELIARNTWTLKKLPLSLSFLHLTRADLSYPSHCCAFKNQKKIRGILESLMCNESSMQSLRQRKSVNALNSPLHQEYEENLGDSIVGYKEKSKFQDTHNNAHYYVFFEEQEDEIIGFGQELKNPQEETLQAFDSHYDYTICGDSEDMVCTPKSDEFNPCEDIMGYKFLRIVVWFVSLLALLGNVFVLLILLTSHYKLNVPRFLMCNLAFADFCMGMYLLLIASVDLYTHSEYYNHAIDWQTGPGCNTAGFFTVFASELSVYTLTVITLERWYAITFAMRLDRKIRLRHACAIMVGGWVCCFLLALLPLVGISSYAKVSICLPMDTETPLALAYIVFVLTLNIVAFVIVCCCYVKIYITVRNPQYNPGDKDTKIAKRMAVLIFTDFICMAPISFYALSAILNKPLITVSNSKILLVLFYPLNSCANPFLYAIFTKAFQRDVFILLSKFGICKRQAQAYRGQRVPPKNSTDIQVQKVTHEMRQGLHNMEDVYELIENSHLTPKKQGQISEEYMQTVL
Sequence of Nuclear receptor subfamily 1 group I member 3 (Homo sapiens) (Q14994 whole entry, looked up): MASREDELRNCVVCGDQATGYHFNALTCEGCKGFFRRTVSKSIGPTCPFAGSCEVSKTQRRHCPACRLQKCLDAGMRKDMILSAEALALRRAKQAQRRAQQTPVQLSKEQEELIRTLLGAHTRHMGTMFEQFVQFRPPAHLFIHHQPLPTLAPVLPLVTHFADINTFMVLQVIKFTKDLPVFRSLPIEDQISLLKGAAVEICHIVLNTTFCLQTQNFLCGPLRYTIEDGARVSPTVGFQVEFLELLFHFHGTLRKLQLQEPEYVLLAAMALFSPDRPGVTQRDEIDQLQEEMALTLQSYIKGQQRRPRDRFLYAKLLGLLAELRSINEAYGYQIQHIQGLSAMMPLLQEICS
Sequence of Luciferin 4-monooxygenase (Photinus pyralis) (P08659 whole entry, looked up): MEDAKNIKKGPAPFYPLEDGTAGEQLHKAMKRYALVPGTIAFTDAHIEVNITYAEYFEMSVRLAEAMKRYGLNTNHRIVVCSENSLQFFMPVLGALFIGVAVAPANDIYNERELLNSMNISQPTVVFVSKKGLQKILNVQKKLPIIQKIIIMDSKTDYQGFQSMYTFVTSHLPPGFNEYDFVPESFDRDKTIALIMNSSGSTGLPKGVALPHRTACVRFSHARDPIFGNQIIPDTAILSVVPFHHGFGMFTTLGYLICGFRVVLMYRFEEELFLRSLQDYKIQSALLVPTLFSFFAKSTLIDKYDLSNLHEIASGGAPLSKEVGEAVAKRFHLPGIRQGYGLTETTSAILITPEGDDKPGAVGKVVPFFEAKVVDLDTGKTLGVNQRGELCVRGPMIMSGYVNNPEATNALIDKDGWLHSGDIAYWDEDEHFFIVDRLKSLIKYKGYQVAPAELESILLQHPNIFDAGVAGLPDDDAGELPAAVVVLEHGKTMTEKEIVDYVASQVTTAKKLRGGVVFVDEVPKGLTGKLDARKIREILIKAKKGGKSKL

Cc1ccc(-c2c(Cl)nc(C#N)n2S(=O)(=O)N(C)C)cc1
active: Potency [1] 54.4 µM | Potency [2] 35.6 µM | Potency [4] 61.1 µM
inactive: Potency [3] | Potency [5] | outcome [6] | Potency [7] | Potency [8] | Potency [9] | Potency [10]

CC(=O)CCC(C)=O
inactive: Potency [1] | Potency [2] | Potency [11] | Potency [12] | Potency [13] | Potency [14] | Potency [5] | Potency [7] | Potency [8] | Potency [15] | Potency [9] | Potency [10]

O=Cc1ccc2c(c1)OCO2
inactive: Potency [1] | Potency [2] | Potency [11] | Potency [14] | Potency [5] | Potency [7] | Potency [8] | Potency [15] | Potency [9] | Potency [10]

Brc1ccc(Oc2ccccc2)cc1
active: Potency [13] 1.25 µM
885 nM (active) and inactive: Potency [17]
inactive: Potency [1] | Potency [2] | Potency [11] | Potency [16] | Potency [14] | Potency [5] | Potency [18] | activity change, positive = activation [19] -18.4% and 0.436% | Potency [8] | Potency [15] | Potency [9] | Potency [10]

CCCC(=O)Cl
inactive: Potency [1] | Potency [2] | Potency [11] | Potency [4] | Potency [13] | Potency [5] | outcome [6] | Potency [8] | Potency [15] | Potency [10]

C[C@@H]1CC[C@H]2[C@@H](C)C(=O)O[C@@H]3O[C@@]4(C)CC[C@@H]1[C@]32OO4
active: Potency [16] 1.88 µM | Potency [18] 0.944 µM
inactive: Potency [1] | Potency [2] | Potency [11] | Potency [12] | Potency [4] | Potency [17] | Potency [13] | Potency [14] | outcome [6] | Potency [7] | Potency [8] | Potency [15] | Potency [10]

C=CC(=O)NCNC(=O)C=C
inactive: Potency [1] | Potency [2] | Potency [11] | Potency [3] | Potency [16] | Potency [13] | Potency [14] | Potency [5] | outcome [6] | Potency [7] | Potency [18] | Potency [8] | Potency [15] | Potency [9] | Potency [10]
active: activity change, positive = activation [19] 36.6%

CC(C)(OO)c1ccccc1
active: Potency [13] 34.4 µM
inactive: Potency [1] | Potency [2] | Potency [11] | Potency [3] | Potency [4] | Potency [16] | Potency [14] | Potency [7] | Potency [18] | Potency [8] | Potency [15] | Potency [9] | Potency [10]

Cl/C=C\C[N+]12CN3CN(CN(C3)C1)C2
active: Potency [12] 61.1 µM
inactive: Potency [1] | Potency [2] | Potency [11] | Potency [3] | Potency [4] | Potency [16] | Potency [17] | Potency [13] | Potency [5] | outcome [6] | Potency [7] | Potency [18] | activity change, positive = activation [19] -0.401% | Potency [8] | Potency [10]

CN(C)c1ccc(N(C)C)cc1
active: Potency [2] 63.5 µM | Potency [3] 61.3 µM
inactive: Potency [1] | Potency [11] | Potency [12] | Potency [4] | Potency [14] | outcome [6] | Potency [8] | Potency [9] | Potency [10]

N#Cc1ccc(Cl)cc1
inactive: Potency [1] | Potency [2] | Potency [11] | Potency [12] | Potency [4] | Potency [16] | Potency [14] | Potency [5] | outcome [6] | Potency [18] | activity change, positive = activation [19] 0.802% | Potency [8] | Potency [15] | Potency [9] | Potency [10]

O=C(O)C(F)(F)C(F)(F)C(F)(F)C(F)(F)C(F)(F)C(F)(F)C(F)(F)C(F)(F)C(F)(F)C(F)(F)F
active: Potency [17] 57.9 µM
inactive: Potency [1] | Potency [2] | Potency [11] | Potency [12] | Potency [4] | Potency [16] | Potency [5] | Potency [7] | Potency [18] | Potency [8] | Potency [15] | Potency [9]

COC(=O)c1cncn1C(C)c1ccccc1 (stereo not drawn)
inactive: Potency [1] | Potency [2] | Potency [11] | Potency [12] | Potency [4] | Potency [13] | Potency [14] | Potency [5] | outcome [6] | Potency [7] | Potency [8] | Potency [15] | Potency [9] | Potency [10]

C=CCCl
inactive: Potency [1] | Potency [2] | Potency [11] | Potency [12] | Potency [3] | Potency [4] | Potency [14] | Potency [5] | outcome [6] | Potency [7] | Potency [8] | Potency [15] | Potency [9] | Potency [10]

CCCC(Cn1cncn1)c1ccc(Cl)cc1Cl (stereo not drawn)
active: Potency [1] 54.5 µM | Potency [3] 61.1 µM | Potency [16] 30.6 µM | Potency [18] 30.6 µM | Potency [15] 21.9 µM
inactive: Potency [2] | Potency [20] | Potency [12] | Potency [17] | Potency [14] | Potency [5] | outcome [6] | Potency [8] | Potency [10]

CCC(Br)(CC)C(=O)NC(N)=O
inactive: Potency [1] | Potency [2] | Potency [11] | Potency [12] | Potency [4] | Potency [13] | Potency [14] | Potency [5] | outcome [6] | Potency [8] | Potency [15] | Potency [9] | Potency [10]

Clc1cc(C(Cl)(Cl)Cl)cnc1Cl
inactive: Potency [1] | Potency [2] | Potency [4] | Potency [16] | Potency [17] | Potency [13] | Potency [14] | outcome [6] | Potency [7] | Potency [18] | activity change, positive = activation [19] 0.0985% | Potency [8] | Potency [9] | Potency [10]
active: Potency [20] 43.3 µM | Potency [5] 89.8 µM | Potency [15] 34.7 µM

CCC(C)(NC(=O)c1cc(Cl)c(C)c(Cl)c1)C(=O)CCl (stereo not drawn)
inactive: Potency [2] | Potency [3] | Potency [5] | activity change, positive = activation [19] -68.6% | Potency [9]
active: Potency [1] 24.5 µM | Potency [12] 48.9 µM | Potency [4] 24.5 µM | Potency [16] 3.88 µM | Potency [13] 43.5 µM | Potency [14] 34.9 µM | Potency [18] 9.75 µM | Potency [8] 49.3 µM | Potency [15] 19.6 µM | Potency [10] 49.3 µM
